# Bioassay records from PubChem BioAssay.
# Myeloid diff MLP – myeloid differentiation induction; ER-HoxA9 myeloid progenitors, lysozyme-GFP differentiation, flow cytometry; calls only at 10 µM; 1% of 360,000 active;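 active means normalized GFP-positive differentiation at or above the plate's own cutoff, the solvent-only control mean plus 3 SD; inconclusive means no clear call, values can overlap the other calls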;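 further: cells exposed to compound for four days before flow analysis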
# CRFR2-BP antag – blocks CRF-induced signaling of the CRF-BP/CRF-R2 complex | inhibition, % at 11.8 µM | AID 588475 | HEK293 CRF-R2/CRF-BP, CRF-induced calcium fluorescence | 0.59% of 350,000 active;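 active means inhibition of the ligand-induced calcium signal above about 50% at the single tested concentration, limit read from the data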
# Cardiac RTF inh – cardiac RTF calcium desensitization | P19429+P45379 | IANBD-labeled cardiac RTF, Ca2+ fluorescence | inhibition, % at 7.15 µM | 0.12% of 340,000 active | AID 493244;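 active means inhibition above the mean inhibition of all tested compounds plus 3 SD, cut at about 17% in these data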;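 further: assay run at fixed EC70 calcium of 1.6 mM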
# RTF Ca sens act – increases calcium sensitivity of human cardiac regulated thin filaments; P19429+P45379; IANBD-labeled TnC RTF fluorescence at EC20 calcium; 0% EC20 calcium, 100% full calcium; activation, % at 7.2 µM; 0.24% of 340,000 active; AID 493008;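 active means activation above the mean over all tested compounds plus 3 SD, cut at about 30% in these data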;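 further: rise in fluorescence read as greater calcium sensitivity of cardiac thin filaments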
# CRFR2-BP ag – CRF-BP/CRF-R2 complex agonism | 0.46% of 350,000 active | HEK293 CRF-R2/CRF-BP, calcium dye fluorescence (FLIPR); percent of saturating CRF peptide response | AID 588473 | activation, % at 13.2 µM;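 active means activation of at least 50%, plus an integration ratio under a set limit after plate pattern correction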;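 further: plate controls were neutral control wells without compound for no effect and CRF at EC100 for full effect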
# Starred values were filed as active, the others as inactive; i = inactive; ? = inconclusive; / = no result given; + = active, no number. Only some compounds are listed: those with a hit (about 2.2% of all), similar ones and a draw of the others.
SMILES,Myeloid diff MLP,CRFR2-BP antag,Cardiac RTF inh,RTF Ca sens act,CRFR2-BP ag
COc1ccc(N=Nc2nc3ccc(Br)cc3n2C)cc1,i,-14,-272,132*,33
O=C(CN(Cc1ccc(F)cc1)C(=O)CCC(=O)Nc1nccs1)NCC1CCCO1 (stereo not drawn),+,2,-10,-4,-1
CC(=O)N(/N=C1\Sc2ccccc2C1=O)c1ccc(C)cc1C,+,1,0,-2,-6
Cc1ccc(O)c(NC(=O)c2cccc(S(=O)(=O)N3CCCCC3)c2)c1,+,-3,-4,-2,0
CCOC(=O)C1CCN(CCC(=O)Nc2cccc(Cl)c2)CC1,i,-7,-5,10,0
Cn1c(=O)c2ncn(CC(=O)Nc3ccc4c5c(cccc35)CC4)c2n(C)c1=O,+,-11,-10,3,8
CC(C)c1cc(C(F)(F)F)nc(NNc2nc(C(C)C)cc(C(F)(F)F)n2)n1,i,54*,/,/,0
Cc1ccc(Nc2c(O)nc[nH]c2=O)cc1,i,73*,-7,1,-1
C/C(=N\NC(=O)c1nnn(-c2nonc2N)c1-c1ccc2c(c1)OCO2)c1ccc(C)cc1,i,-87,-11,-5,3
CCN(CC)c1ccc(/C=C2\CCC(/C=C(/C#N)C(=O)Nc3ccccc3F)=C2N2CCOCC2)cc1,i,10,-1,4,-2
Cc1ccc(S(=O)(=O)NCCC(=O)O)cc1,i,0,4,2,-2
COc1ccc(CNc2cc(C)nc3ncnn23)c(OC)c1,+,24,2,4,-2
Cn1c(=O)c(C(=O)c2ccccc2)nc2ccccc21,i,18,5,-1,0
COc1ccc(OC)c(-c2cc(C(=O)N/N=C/c3ccc(F)cc3)c3ccccc3n2)c1,i,-12,/,/,2
O=S1(=O)CC(N2CCCC2)CN1Cc1cn(Cc2cccc(Cl)c2)nn1 (stereo not drawn),i,/,/,/,/
COc1cccc(C(=O)Nc2ccc(N(C)C)cc2)c1OC,+,12,-4,-2,0
CN(C)c1ccc(/C=C/c2ccc3ccccc3n2)cc1,i,-90,-50,42*,90*
CN1CCC(N(C)C(=O)c2cc(-c3ccc(F)cc3)nc3ccccc23)CC1,i,-1,-1,-4,-1
CCOC(=O)C1CCN(C(=O)COc2ccc([N+](=O)[O-])cc2)CC1,i,5,-4,-1,1
O=C(c1cccs1)N1C[C@H](n2cc(-c3ccc(F)cc3)nn2)[C@@H](O)C[C@@H]1c1ccc(Cl)cc1,i,-13,/,/,0
CN(C)CCNC(=O)c1ccc2c(=O)n(Cc3ccc(Cl)cc3)c(=S)[nH]c2c1,+,-29,-3,-7,3
CCOC(=O)c1ccc(NC(=S)N2CCSC2c2ccc(Br)cc2)cc1 (stereo not drawn),i,-100,-4,-8,101*
Cc1cc(NC(=O)c2ccccc2NS(=O)(=O)c2c(C)c(C)cc(C)c2C)no1,i,-18,-8,0,3
COc1ccc(NC(=O)/C(C#N)=C/c2ccc(Br)o2)cc1,i,-18,-3,-2,1
COc1ccccc1-c1sc2ccccc2c1-c1ccc(OCCN2CCCCC2)cc1,i,15,1,4,7
SMILES,Myeloid diff MLP,CRFR2-BP antag,Cardiac RTF inh,RTF Ca sens act,CRFR2-BP ag
COc1ccc(/C=C2\SC(=S)N(CCCC(=O)N3CCCCC3CCO)C2=O)cc1 (stereo not drawn),+,-3,6,-2,-1
O=C(OCc1ccccc1)N1CCC2CC1c1ccc(Cl)cc12 (stereo not drawn),+,-7,/,/,6
CSc1nsc(/C=C/Nc2cccc(Cl)c2)c1C#N,+,-5,-18,3,-1
Cc1ccc(/C=N/NC(=O)c2ccc(NC(=O)c3ccc(Cl)cc3)cc2)o1,i,-1,11,-2,-1
CC1(C)CC2CC(C)(CN2/C=C2/CCCCC2=O)C1 (stereo not drawn),i,115*,-4,1,-1
Cc1ccc(C)c(S(=O)(=O)Nc2ccc(C(=O)NCCc3ccccn3)cc2)c1,i,-1,-9,-1,2
O=C(CNC(=O)[C@@H]1Cc2ccccc2CN1)NCc1ccco1,+,10,-4,-5,-1
